Laboratory results: PubChem BioAssay AID504850 (National Center for Advancing Translational Sciences (NCATS), 2011)
Hit rate of the full screen: of about 2,300 compounds, about 1,200 (52%) were called active. Another 34% or so got no clear call; they are omitted. Calls come from the whole dose curve; as a rule, active = well fitted inhibition curve with a large enough effect; inconclusive = small, poorly fitted or top-dose-only effect, or effect the other way; inactive = no such curve, though single readings can be large or run the other way. So high a share suggests a set chosen from earlier hits. This is one part of the list.
Potency is the fitted concentration of half-maximal effect.

Experiment: Confirmation screen for delayed death inhibitors of the malarial parasite plastid, 48 hour incubation; note: nearly all actives have a fitted effect of over 65% in size
Conditions: P. falciparum-infected erythrocytes, luciferase growth; series mostly up to 28.7 µM
Outline: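 Erythrocytes infected with luciferase-expressing P. falciparum (2% hematocrit, 0.1% parasitemia) incubated with compounds 48 hours at 37 C, 5% CO2, in RPMI/Albumax. Growth inhibition scored as reduced luminescence after detection reagent.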
For `O=C(CSc1nc2nn(-c3ccccc3)c(=O)c-2c2n1CCCCC2)c1ccc(O)c(O)c1`, the Potency was 12.6 µM (active).
With `C=CCNC(=O)c1onc(CSc2cccc(Cl)c2)c1C(=O)O` the Potency was “inactive”.
In the case of `Cc1ccc(S(=O)(=O)N2CCN(C(=O)c3cc(S(=O)(=O)N(C)C)ccc3N3CCCC3)CC2)c(C)c1`, the Potency is reported as 12.6 µM (active).
For `Cc1onc(-c2c(F)cccc2Cl)c1-c1nnc(-c2ccc(C(F)(F)F)cc2)o1`, the Potency was 5.62 µM (active).
In the case of `COC(=O)c1ccc(CSc2ccccc2C)o1`, the Potency is reported as “inactive”.
With `COc1ccc(C(=O)/C=C/c2cccnc2)c(OC)c1` the Potency was 7.94 µM (active).
In the case of `CCN(CC)C1=N/C(=C\c2ccc(OC)cc2)C(=O)N1c1ccccc1`, the Potency is reported as 14.1 µM (active).
With `COc1cccc(N2CC(C(=O)Nc3nnc(SCCC4OCCO4)s3)CC2=O)c1` (centres undefined) the Potency was 12.6 µM (active).
With `CN(CCc1ccccn1)C(=O)c1ccc(OC2CCN(CCc3ccccc3)CC2)cc1` the Potency was 14.1 µM (active).
In the case of `CN(Cc1ccccc1Cl)C(=O)C1CCC(=O)N(CCc2cccc(F)c2)C1` (centres undefined), the Potency is reported as 11.2 µM (active).
In the case of `COC(=O)c1ccc(COc2ccccc2/C=N/O)o1`, the Potency is reported as “inactive”.
With `CCc1ccc(N/C(SCc2cccc(F)c2)=C(/C#N)C(=O)NCc2ccco2)cc1` the Potency was 10 µM (active).
With `COc1ccc(Cl)cc1NC(=O)C(C)NC(c1ccccc1)c1ccccc1` (centres undefined) the Potency was 8.91 µM (active).
In the case of `O=C(/C=C/c1ccccc1)Nc1sc2c(c1C(=O)O)CCC2`, the Potency is reported as “inactive”.
With `O=c1[nH]c(=O)n(Cc2ccco2)c2c1C(C(F)(F)F)(C(F)(F)F)N=C(CCc1ccccc1)N2` the Potency was 11.2 µM (active).
With `CCCCNc1nc2sc3c(c2c(=O)n1-c1cccc(Cl)c1)CCN(C)C3` the Potency was 3.55 µM (active).
In the case of `Cc1nn(Cc2c(Cl)cccc2Cl)c(C)c1NC(=O)c1cc(C(C)C)on1`, the Potency is reported as 12.6 µM (active).
In the case of `O=C(C1CCC1)N1CCc2cc(S(=O)(=O)NCc3ccco3)ccc21`, the Potency is reported as “inactive”.
With `O=S1(=O)C=C(Sc2nc3cc(Cl)ccc3o2)c2ccccc21` the Potency was 11.2 µM (active).
With `COc1ccccc1NC(=S)NCc1cccs1` the Potency was “inactive”.
For `Cc1ccc(NC(=O)c2cc(S(=O)(=O)N3CCc4ccccc43)cn2C)cc1`, the Potency was 11.2 µM (active).
For `C/C(=N\NC(=S)NCC(C)(C)C)c1cc(F)cc(F)c1O`, the Potency was 11.2 µM (active).
In the case of `COc1cc(OC)cc(C(=O)Nc2ccc3c(c2)CCCN3C(=O)c2cccs2)c1`, the Potency is reported as 12.6 µM (active).
With `CC(C)C(=O)N1CCN(c2ccc(NC(=O)c3ccco3)cc2Cl)CC1` the Potency was 7.94 µM (active).
For `C=CCNC(=O)c1onc(CSc2cc(C)cc(C)c2)c1C(=O)O`, the Potency was “inactive”.
For `O=C(CCl)Nc1cccc2ncccc12`, the Potency was 4.47 µM (active).
With `CCCCN(CCCC)CCC(O)c1cc2c(Cl)cc(Cl)cc2c2cc(C(F)(F)F)ccc12` (centres undefined) the Potency was 0.0316 µM (active).
With `O=C(NCCN1CCN(c2ccc([N+](=O)[O-])cc2)CC1)NCc1ccccc1` the Potency was 12.6 µM (active).
With `CC(C)N(C(=O)CSc1nnc(-c2ccc3c(c2)OCO3)n1C)C(C)C` the Potency was 11.2 µM (active).
With `CCOc1c(Cl)cc(C(=O)Nc2ccccc2C(=O)O)cc1Cl` the Potency was “inactive”.
With `CCOC(=O)c1c(-c2ccc(-c3ccccc3)cc2)csc1NC(=O)c1cccc(N2C(=O)CCC2=O)c1` the Potency was 5.01 µM (active).
In the case of `Cc1cccc(C2Nc3ccccc3C(=O)N2c2ccccc2)n1` (centres undefined), the Potency is reported as “inactive”.
In the case of `COc1ccc(/C=C2\CN(Cc3ccccc3)C/C(=C\c3ccc(OC)c(O)c3)C2=O)cc1O`, the Potency is reported as 0.891 µM (active).
In the case of `COc1ccc(CN2CCN(Cc3cc4ccccc4o3)CC2CCO)cc1C` (centres undefined), the Potency is reported as 14.1 µM (active).
With `COc1ccc(CNCc2ccc3ccccc3c2)c(OC)c1` the Potency was 11.2 µM (active).
For `CCOc1ccc(C2C3=C(Nc4nc(N)[nH]c(=O)c42)c2ccccc2C3=O)cc1` (centres undefined), the Potency was 14.1 µM (active).
For `CCOC(=O)c1cc(-c2ccccc2)sc1NC(=O)C(C)OC(=O)c1cccnc1Cl` (centres undefined), the Potency was 11.2 µM (active).
In the case of `COc1ccc(CC(=O)NNC(=O)CN(C)S(=O)(=O)c2ccc(Cl)cc2)cc1OC`, the Potency is reported as “inactive”.
In the case of `OC1C2(Cc3ccccc3)CN3CCN(C2)CC1(Cc1ccccc1)C3` (centres undefined), the Potency is reported as 2 µM (active).
With `CCOCCCNC(=O)/C(C#N)=C/c1ccc(-c2ccc(S(=O)(=O)N3CCOCC3)cc2)o1` the Potency was 14.1 µM (active).
In the case of `CCCC(=O)N=C1SC2CS(=O)(=O)CC2N1c1ccc(CC)cc1` (centres undefined), the Potency is reported as 7.94 µM (active).
For `Cc1ccccc1NC(=O)CCCn1nc(C)c2c(C)n(-c3ccccc3)nc2c1=O`, the Potency was 10 µM (active).
For `Cn1c(=O)n(C)c2cc(NC(=O)CCl)ccc21`, the Potency was 2.24 µM (active).
With `NC(=O)C1CCN(c2nc(C3CC3)nc3c2nnn3Cc2ccccc2Cl)CC1` the Potency was 4.47 µM (active).
In the case of `Cc1c(C(=O)N2CCN(c3ccc([N+](=O)[O-])cc3)CC2)sc2ncn(CC(=O)N3CCOCC3)c(=O)c12`, the Potency is reported as 12.6 µM (active).
For `O=C(CNC(=O)c1cccc(F)c1)N/N=C/c1ccc([N+](=O)[O-])s1`, the Potency was 11.2 µM (active).
For `O=C1C(=O)c2ccccc2C(O)=C1c1cccc([N+](=O)[O-])c1`, the Potency was 12.6 µM (active).
With `Cc1ccc(C)c(SCc2noc(C(=O)NC(C)C)c2C(=O)O)c1` the Potency was “inactive”.
In the case of `OC(CN1C2=NCCN2c2ccccc21)c1ccc2c(c1)OCO2` (centres undefined), the Potency is reported as 5.01 µM (active).
In the case of `COc1ccccc1-c1coc2cc(OC(=O)N3CCOCC3)ccc2c1=O`, the Potency is reported as “inactive”.
With `Cc1nc([N+](=O)[O-])c(Br)n1CC(=O)c1ccc(Cl)cc1` the Potency was 10 µM (active).
For `N=C(N)c1ccc(/C=C/c2ccc(C(=N)N)cc2O)cc1`, the Potency was 0.708 µM (active).
In the case of `O=c1oc2ccccc2c(O)c1CN1CCCCC1`, the Potency is reported as “inactive”.
For `COc1cccc(NC(=O)C2CCN(S(=O)(=O)c3ccc4[nH]c(=O)oc4c3)CC2)c1`, the Potency was “inactive”.
In the case of `N#CCCn1nc(-c2ccc(Cl)cc2)cc1Nc1ccccc1NC(=O)C(F)(F)F`, the Potency is reported as “inactive”.
With `O=C1C2CCCN2C(c2ccccc2)N1c1nccs1` (centres undefined) the Potency was “inactive”.
In the case of `COc1ccccc1CNC(=O)CCCn1nc(C)c2c(C)n(-c3ccccc3)nc2c1=O`, the Potency is reported as 12.6 µM (active).
For `Cc1nn(C)c(C)c1C(C)NC(=O)c1ccc(OC2CCN(Cc3ccccn3)CC2)cc1` (centres undefined), the Potency was “inactive”.
For `Cc1cc(Sc2nnc(N)s2)c2ccccc2n1`, the Potency was 10 µM (active).
For `CCN1CCN(Cc2c(O)ccc3c2O/C(=C\C=C\c2ccccc2)C3=O)CC1`, the Potency was 3.98 µM (active).
With `COc1ccc(NC(=S)N(CCCN2CCCCCC2)Cc2cccs2)cc1` the Potency was 11.2 µM (active).
With `O=C(/C=C/c1ccncc1)c1ccc(NC(=O)c2ccccc2F)cc1` the Potency was 12.6 µM (active).
In the case of `CCOC(=O)CC(Nc1nc(N2CCOCC2)nc(N2CCOCC2)n1)c1ccccc1Cl` (centres undefined), the Potency is reported as 6.31 µM (active).
For `CCOC(=O)c1c(-c2ccc(F)cc2)csc1NC(=O)c1c(-c2ccccc2)noc1C`, the Potency was 8.91 µM (active).
For `Nc1ccc2nc(-c3ccc(-c4nc5ccc(N)cc5[nH]4)cc3)[nH]c2c1`, the Potency was 7.08 µM (active).
With `CCN(CC(=O)Nc1c(F)cccc1F)C(=O)c1ccc(S(=O)(=O)NCc2ccco2)cc1` the Potency was “inactive”.
For `Cc1c(CCO)sc[n+]1CC(=O)OCCC12CC3CC(CC(C3)C1)C2`, the Potency was 8.91 µM (active).
In the case of `Cc1nc(-c2ccccn2)sc1C(=O)Nc1ccc(Cl)c(Cl)c1`, the Potency is reported as “inactive”.
For `Cc1ccc(C)c(-c2cc(C(=O)NNC(=S)NCC(C)C)c3ccccc3n2)c1`, the Potency was 14.1 µM (active).
In the case of `CCOC(=O)CCC(=O)Nc1ncnc2c1C(c1ccccc1)c1c(ccc3ccccc13)O2` (centres undefined), the Potency is reported as 8.91 µM (active).
For `N#CCc1nc(C(c2ccccc2)c2ccccc2)no1`, the Potency was 7.94 µM (active).
For `Cc1ccc(S(=O)(=O)N(Cc2ccccc2)C(C)C)cc1`, the Potency was “inactive”.
In the case of `Cc1cc(=O)n2nc(N3CCCC(C(=O)NCc4ccc(Cl)cc4)C3)sc2n1` (centres undefined), the Potency is reported as 12.6 µM (active).
For `NC(=O)COc1ccc(C(=O)/C=C2/C(=O)Nc3ccccc32)cc1`, the Potency was “inactive”.
In the case of `Cc1cc(C)c(/C=C(\C#N)C(N)=S)c(C)c1`, the Potency is reported as “inactive”.
In the case of `CSc1c[n+]2c(n1C)CCC2`, the Potency is reported as “inactive”.
With `Cc1oc2c(c1C(=O)N1CCOCC1)C(=O)c1ccccc1C2=O` the Potency was 2 µM (active).
With `Cc1cccc(NC(=O)CSc2nc3ccccc3nc2N2CCCCC2)c1` the Potency was 11.2 µM (active).
With `COc1ccc(Cc2nc3ccc(C(=O)NCCc4ccccn4)cc3o2)cc1OC` the Potency was 14.1 µM (active).
In the case of `CCCCNC(=O)c1onc(CSc2cc(C)ccc2C)c1C(=O)O`, the Potency is reported as “inactive”.
In the case of `Cc1cccc(-n2ncc3c2CCCC3NC(=O)C2=CC(=O)CC(C)(C)O2)c1C` (centres undefined), the Potency is reported as 15.8 µM (active).
With `CSC1=NC(C)(C)C=C(/C=C/c2c(Cl)cccc2Cl)N1` the Potency was 10 µM (active).
For `CC(=O)O[C@H]1C(=O)[C@@]2(C)[C@H]([C@H](OC(=O)c3ccccc3)[C@]3(O)C[C@H](OC(=O)[C@H](O)[C@@H](NC(=O)c4ccccc4)c4ccccc4)C(C)=C1C3(C)C)[C@]1(OC(C)=O)CO[C@@H]1C[C@@H]2O`, the Potency was 0.501 µM (active).
For `O=C(/C(=C/c1ccc(Cl)cc1)c1nc2ccccc2[nH]1)c1ccccc1`, the Potency was 1.41 µM (active).
With `Cc1c(C)n2c(SCC(=O)Nc3ccc4c(c3)OCCO4)nnc2[nH]c1=O` the Potency was 4.47 µM (active).
With `Cc1cnc(CNC(=O)c2ccc3oc(Cc4ccccc4)nc3c2)[nH]1` the Potency was 15.8 µM (active).
For `CCOc1ccc(S(=O)(=O)Nc2cc(S(=O)(=O)N(CC)CC)ccc2N2CCCC2)cc1`, the Potency was 2.51 µM (active).
In the case of `COc1ccc2nc3sc(C(=O)NCCN4CCc5ccccc5C4)cc3cc2c1`, the Potency is reported as 8.91 µM (active).
For `COc1ccc(/C=C2\CC/C(=C\c3ccc(OC)c(OC)c3)C2=O)cc1OC`, the Potency was 15.8 µM (active).
With `O=C(NC1CCS(=O)(=O)C1)/C(=C\c1ccc(F)cc1)NC(=O)c1ccccc1` (centres undefined) the Potency was 15.8 µM (active).
For `CCCNC(=O)COC(=O)c1ccccc1C(=O)c1ccc(Cl)c([N+](=O)[O-])c1`, the Potency was 12.6 µM (active).
With `COc1cc([N+](=O)[O-])c(OC)cc1SCc1n[nH]c(=S)n1-c1ccc(F)cc1` the Potency was 14.1 µM (active).
With `O=C(COC(=O)c1ccc(F)c(S(=O)(=O)N2CCOCC2)c1)Nc1ccc2[nH]c(=O)[nH]c2c1` the Potency was “inactive”.
For `CC(Oc1ccccc1F)C(=O)Nc1ccc2ccccc2c1` (centres undefined), the Potency was “inactive”.
In the case of `Cc1cc(NC(=O)CSCC(=O)Nc2ccccc2Oc2ccccc2)no1`, the Potency is reported as 14.1 µM (active).
In the case of `CCC(C)(C)NC(=O)C(c1cccc(OC)c1OC)N(CC(C)C)C(=O)CCC(=O)Nc1cc(C)on1` (centres undefined), the Potency is reported as 10 µM (active).
For `COCCNC(=O)CCCCCN1C(=O)CCC1=O`, the Potency was “inactive”.
For `CC(C)c1cc(NC(=O)CCl)on1`, the Potency was 10 µM (active).
For `O=C(COc1ccc(Cl)cc1)Nc1cc(S(=O)(=O)N2CCCCC2)ccc1N1CCCCC1`, the Potency was 5.62 µM (active).
